Measured values taken from PubChem BioAssay (NCI).
This is part of a sample that, as a whole, favours compounds with a hit. Of some 83,000 tested, about 20% had one in any assay.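 Step 1: grow cells in 96-well plates. Step 2: add test compound at a single concentration. Step 3: incubate 48 h. Step 4: record percent growth.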 Unmarked numbers belong to inactive results. The source made the active and inactive calls. How the source made its calls: active means growth percent below 10; inactive means the rest.

Tests used:
Assay in all cases: NCI-60 one-dose screen, 48 h (100 = growth as untreated, 0 = no growth, -100 = all killed)
Conditions in all cases: 10 µM unless noted
HCT-15 colon = test system: HCT-15 colon
HT29 colon = test system: HT29 colon
SNB-75 CNS = test system: SNB-75 CNS
SNB-19 CNS = test system: SNB-19 CNS
U251 CNS = test system: U251 CNS
PC-3 prostate = test system: PC-3 prostate
SK-MEL-5 melanoma = test system: SK-MEL-5 melanoma
UACC-62 melanoma = test system: UACC-62 melanoma
LOX IMVI melanoma = test system: LOX IMVI melanoma
SK-MEL-28 melanoma = test system: SK-MEL-28 melanoma
SK-MEL-2 melanoma = test system: SK-MEL-2 melanoma
EKVX NSCLC = test system: EKVX NSCLC
SN12C renal = test system: SN12C renal
UO-31 renal = test system: UO-31 renal
TK-10 renal = test system: TK-10 renal
ACHN renal = test system: ACHN renal
CAKI-1 renal = test system: CAKI-1 renal
A498 renal = test system: A498 renal
CCRF-CEM leukemia = test system: CCRF-CEM leukemia
MOLT-4 leukemia = test system: MOLT-4 leukemia

SMILES	growth (HCT-15 colon)	growth (HT29 colon)	growth (SNB-75 CNS)	growth (SNB-19 CNS)	growth (U251 CNS)	growth (PC-3 prostate)	growth (SK-MEL-5 melanoma)	growth (UACC-62 melanoma)	growth (LOX IMVI melanoma)	growth (SK-MEL-28 melanoma)	growth (SK-MEL-2 melanoma)	growth (EKVX NSCLC)	growth (SN12C renal)	growth (UO-31 renal)	growth (TK-10 renal)	growth (ACHN renal)	growth (CAKI-1 renal)	growth (A498 renal)	growth (CCRF-CEM leukemia)	growth (MOLT-4 leukemia)
CC(C)C(=O)Nc1ncc(C(=O)NCCN(Cc2ccccc2)C(=O)c2ccc(S(=O)(=O)Nc3ccccc3)cc2)s1	96.6%	104%	78.3%	97.1%	97.4%	94.3%	90.8%	89.6%	104%	98.4%	97.8%	97.6%	91.4%	80.2%	100%	101%	92.4%	87.7%	96.2%	75.1%
CN1CCN(Cc2ccc(NC(=O)c3cc(C#Cc4cnc(N)c5ncccc45)n(C)n3)cc2C(F)(F)F)CC1	58.4%	91.4%	142%	103%	38.5%	98.9%	93.6%	100%	91.5%	100%	101%	105%	76.8%	64%	147%	47.2%	105%	83.2%	4.79% (active)	80.9%
O=C1/C(=C/c2cccc(Br)c2)COc2ccc(O)c(O)c21	-7.69% (active)	2.91% (active)	15.1%	1.36% (active)	-85.3% (active)	-35.1% (active)	23.3%	-72.2% (active)	-90.8% (active)	-17.2% (active)	-14.8% (active)	41.9%	-73.8% (active)	-100% (active)	12%	-92.8% (active)	-54.4% (active)	112%	4.21% (active)	2.59% (active)
CCNc1nc(-c2ccc(Cl)c(OC)c2)c(-c2ccnc(NCCNS(=O)(=O)c3ccc(Cl)cc3)n2)s1	16.7%	5.01% (active)	46.1%	34.2%	17.3%	9.83% (active)	13.5%	24.6%	13.9%	32.3%	-30% (active)	34.9%	36.1%	40.8%	22.5%	33.7%	30.4%	18.6%	21.4%	11.2%
CNC(=O)c1cc(Oc2ccc3nc(NC(=O)Nc4ccc(F)cc4F)sc3c2)ccn1	84%	58.8%	19.2%	71.1%	37%	65.9%	39%	65.1%	52.1%	52.1%	74.7%	89.8%	69.2%	91.4%	93.5%	60.6%	88.4%	10.9%	89.7%	82.4%
CCOC(=O)C#Cc1c(CC(=O)OCC)nnn1[C@H]1O[C@@H](CO)[C@@H]2OC(C)(C)O[C@@H]21	-12.8% (active)	29.2%	76.4%	97.7%	96.9%	89.4%	97.2%	84.8%	47.3%	86.6%	101%	99.5%	87.1%	15.7%	48.8%	-49.4% (active)	-88.4% (active)	111%	11.7%	50.1%
C=CCn1c(SCC(=O)Nc2ccc(C(=O)/C=C/c3cc(OC)c(OC)c(OC)c3)cc2)nnc1-c1cc(-c2ccc(S(N)(=O)=O)cc2)nc2ccccc12	97.7%	98.1%	77.2%	74.2%	58.9%	84.1%	87.6%	74.7%	73%	103%	100%	100%	90.3%	77.1%	141%	93.8%	72.2%	97%	29.5%	59.7%
COc1cccc(C2C3=C(COC3=O)N(CCO)c3cc4c(cc32)OCCO4)c1 (stereo not given)	2.89% (active)	-30.7% (active)	-14.1% (active)	9.81% (active)	2.46% (active)	20.3%	-12.1% (active)	24.8%	22.1%	38.7%	78.1%	39.7%	31%	75%	66.9%	24.8%	41.6%	-21.8% (active)	11.5%	11.8%
COc1ccc(-c2nc(SCCC(C)C)nc(N/N=C(/C)c3ccc(N)cc3)c2C#N)cc1	97.6%	104%	81.4%	81.6%	90.3%	96.5%	99.5%	87.5%	91.6%	121%	109%	93.4%	75.1%	69.3%	104%	92.9%	81.8%	90.9%	95.8%	95.4%
O=C1c2c(c3c4cccnc4[nH]c3c3ccc4ccccc4c23)C(=O)N1O	69%	27.9%	101%	29.7%	15.2%	43.1%	23.2%	24.4%	-31.5% (active)	46.1%	91%	97.7%	26.5%	57.6%	133%	45%	47%	84.7%	15.3%	6.42% (active)
COc1ccc(Nc2nc(Nc3cc(C)[nH]n3)c3cc(OC)c(OC)cc3n2)cc1	-83.1% [20 µM] (active)	-61.2% [20 µM] (active)	-94.5% [20 µM] (active)	-99.2% [20 µM] (active)	-69.8% [20 µM] (active)	-80.7% [20 µM] (active)	-84.7% [20 µM] (active)	-98.9% [20 µM] (active)	-92.6% [20 µM] (active)	-95.9% [20 µM] (active)	-68.6% [20 µM] (active)	-79.5% [20 µM] (active)	-90.4% [20 µM] (active)	-100% [20 µM] (active)	-86.6% [20 µM] (active)	-100% [20 µM] (active)	-100% [20 µM] (active)	-98.7% [20 µM] (active)	-38.9% [20 µM] (active)	-57.1% [20 µM] (active)
Cc1ccc(-c2nnc(SCc3nc(N)nc(Nc4ccccc4F)n3)n2-c2ccccc2)cc1	91.3%	98.5%	102%	91.8%	92.8%	87.7%	91.5%	86%	100%	97.5%	95.4%	94.2%	95.6%	70.4%	100%	92%	85.2%	55.3%	90.2%	70.2%
N#C/C(=C/C=C/c1ccccc1)S(=O)c1ccccc1 (stereo not given)	-9.4% (active)	-6% (active)	20.8%	-5.13% (active)	-81.5% (active)	-34.1% (active)	-84.7% (active)	-57% (active)	-80.7% (active)	-67.9% (active)	-15.9% (active)	-6.51% (active)	-52.5% (active)	-63.4% (active)	-89.8% (active)	-74.4% (active)	-25.6% (active)	-68.4% (active)	-5.68% (active)	-1.2% (active)
CC(=O)c1c(/C=C/c2ccc(C)cc2)c2ccccc2[nH]c1=O	102%	105%	73.7%	73.5%	86%	81.2%	95.9%	80.7%	84.7%	110%	107%	95.1%	83.2%	49.6%	106%	91%	67.6%	81.2%	105%	87.1%
CC1=C(C(=O)c2ccccc2)C(c2ccc3c(c2)OCO3)NC(=S)N1 (stereo not given)	33.7%	18.5%	-1.4% (active)	63.8%	37.5%	61.5%	28.2%	51.6%	36.2%	70.9%	60.5%	73.5%	51.4%	55.7%	66%	45.5%	35.6%	-12.5% (active)	41.2%	36.6%
